Screen size: about 58,000 compounds; about 3,400 (5.9%) were called active.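 Rule for the calls: active = luminescence count or its row- and column-corrected plate score outside the 99.7% band of the plate's sample wells, on either side; inactive = the rest.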 For the sample, actives were picked, then their nearest neighbours and some compounds at random.
biological target: D(1A) dopamine receptor (Homo sapiens) (UniProt P21728); test: D1 CRE-luciferase signal change, two-sided – cell-based, HEK293 D1, dopamine EC30, D1 allosteric modulator project, primary screen (AID 641); conditions: dopamine EC30 potentiation, at 10 µM, actives deviate in either direction
Sequence (P21728 whole entry, looked up): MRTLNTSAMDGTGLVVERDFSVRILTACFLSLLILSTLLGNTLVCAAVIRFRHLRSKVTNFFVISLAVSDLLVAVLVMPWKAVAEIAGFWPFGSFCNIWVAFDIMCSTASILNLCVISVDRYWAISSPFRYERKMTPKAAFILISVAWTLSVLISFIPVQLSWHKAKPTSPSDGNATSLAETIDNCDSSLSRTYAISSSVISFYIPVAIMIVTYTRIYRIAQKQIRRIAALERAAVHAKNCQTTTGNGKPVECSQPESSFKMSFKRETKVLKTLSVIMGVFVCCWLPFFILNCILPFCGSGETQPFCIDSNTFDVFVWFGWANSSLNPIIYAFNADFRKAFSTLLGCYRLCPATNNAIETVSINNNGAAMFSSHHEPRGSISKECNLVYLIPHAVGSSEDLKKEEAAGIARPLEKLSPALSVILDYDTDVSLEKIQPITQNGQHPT

B-score, active:
CCCCNc1nc2ccccc2nc1NS(=O)(=O)c1cccs1 19.3
CC1(C)Cc2ccccc2-c2nc(CN3CCOCC3)[nH]c(=O)c21 11.8
COc1ccc(OC)c(C(c2nnnn2C(C)(C)C)N2CCc3ccccc3C2)c1 (stereo not drawn) -4.02
CC(C)OCCCNc1ncnc2c1[nH]c1ccc(F)cc12 -3.37
O=C(Oc1ccc(-c2nc(-c3ccccn3)no2)cc1)c1ccccc1 -2.61
COc1cccc(C2/C(=C(/O)c3ccncc3)C(=O)C(=O)N2CCCN(C)C)c1 (stereo not drawn) -3.02
COc1ccc(-c2nnco2)cc1OC 9.98
CCOC(=O)c1c(NC(=O)CSc2nnc(Cc3csc(N)n3)n2C)sc(C)c1C 4.94
CN1CCN(c2ccc(NC(=O)COc3ccc(Cl)cc3Cl)cc2)CC1 -5.29
O=C(c1ccco1)N1CCN=C1SCc1cccc(Cl)c1 6.32
CCOc1ccc(-c2nnn(CC(=O)N3CCN(c4ccc(OC)cc4)CC3)n2)cc1OCC 3.84

B-score, inactive:
CCCCc1nc2ccccc2c(=O)n1NC(=O)c1c(O)c2cccc3c2n(c1=O)CC3 -0.934
CN(c1nc2ccccc2n2c(-c3ccco3)nnc12)S(=O)(=O)c1ccccc1 1.04
CCNc1nc(SCCOc2ccccc2)nc(N(C)C)n1 1.16
COc1ccc(C(=O)n2nc(-c3ccc(Cl)cc3)nc2N)cc1OC 1.72
Cc1ccc(N2C(=O)c3oc4ccccc4c(=O)c3C2c2cccnc2)nc1 (stereo not drawn) 0.194
CCN1C(=O)CS/C1=N\c1nccs1 0.211
COc1ccc(N2CCN(CCNC(=O)c3nnc(Cc4c(F)cccc4Cl)o3)CC2)cc1 -1.8
FC(F)Oc1ccccc1C1CC(c2ccc(Br)s2)Nc2ncnn21 (stereo not drawn) 0.0618
CCOc1ccccc1NC(=O)C1CCC(CNc2c(N3CCOCC3)c(=O)c2=O)CC1 (stereo not drawn) -0.266
O=C(CN1C2CCC1CC(NC(=O)C1CC1)C2)NCc1ccccc1 (stereo not drawn) 0.0586
COC(=O)c1oc2ccc(Br)cc2c1NC(C)=O 0.0355
c1ccc(-n2ncc(-c3nn[nH]n3)n2)cc1 -1.26
Cc1cc(/C=N/n2cnnc2)c(C)n1-c1cccc(C(=O)O)c1 -0.0541
Cn1c(SCC(=O)N2CCOCC2)nnc1-c1ccc(NC(=O)c2ccccc2F)cc1 -0.459
COCCNC(=O)COc1ccc(C)c(C)c1 0.751
N#Cc1ccc(COC(=O)Cn2nnc(-c3ccccc3)n2)cc1 0.71
O=C(CCSc1ccccc1)NCCSc1ccccn1 0.117
CCc1nc(Nc2ccc3nccnc3c2)c2oc3ccccc3c2n1 -1.78
CCn1c(SCC(=O)Nc2ccc3c(c2)OCCO3)nc2c(c1=O)SC(C)C2 (stereo not drawn) 2
CC1(C)CC(=O)c2sc(N)nc2C1 -0.282
OC(COc1cccc(OCC(O)CN2CCCC2)c1)CN1CCCC1 (stereo not drawn) -0.368
CC1(C)CN=C(N2CCN(c3ncnc4sc5c(c34)CCCC5)CC2)S1 -0.977
COc1ccc(C(=O)c2oc3ccc(Br)cc3c2NC(C)=O)cc1 -0.206
COC(=O)C1=C(C)NC(=O)NC1/C=C/c1ccccc1 (stereo not drawn) 0.394
O=C(Cn1cnc2c(nnn2Cc2ccc(F)cc2)c1=O)NCc1ccc2c(c1)OCO2 -1.24
COCCn1nnnc1CN1CCC(NC(=O)Nc2cccc(OC)c2)CC1 -0.857
CCN1CCN(Cc2c(O)ccc3c(=O)c(-c4ccc(OC)c(OC)c4)c(C(F)(F)F)oc23)CC1 -0.698
Cc1c(C(=O)NCC2CCCO2)sc2nc(-c3ccccc3)cn12 (stereo not drawn) 0.33
O=C(CN1CCOCC1)Nc1c2c(nc3c1CCC3)CCC2 2.06
Cc1ccc(-c2csc3nnc(SCC(=O)NCc4ccco4)n23)cc1 1.29
COc1ccc(CC(=O)Nc2ccc(-c3nnc(-c4ccccc4)o3)cc2)cc1 0.0608
N#CCCN1CCN(S(=O)(=O)c2ccc(S(=O)(=O)N3CCCC3)cc2)CC1 0.478
O=C(CSc1nnnn1C1CCCC1)Nc1ccc2c(c1)OCCO2 -0.309
COc1ccc(NS(=O)(=O)c2ccc(NC(C)=O)cc2)cc1OC -0.458
CCOCC(=O)Nc1sc2c(c1C(=O)OCC)CCCC2 -0.0785
COc1ccc(N2CC(C)Cn3c2nc2c3c(=O)n(Cc3ccccc3F)c(=O)n2C)c(OC)c1 (stereo not drawn) 0.483
O=C(CN1CCN(CC(=O)Nc2ccc3c(c2)OCO3)CC1)Nc1ccc(F)cc1 -0.0409
COc1cc(C(O)c2nc3ccccc3n2C)cc(OC)c1OC (stereo not drawn) -0.575
COc1ccc(Br)cc1S(=O)(=O)N1CCN=C1C -0.0562
COc1ccc(NC(=O)c2cccc(NC(=O)c3ccco3)c2)c(OC)c1 -0.0282
CNC(=O)c1c(NC(=O)c2ccc(S(=O)(=O)N3CCOCC3)cc2)sc2c1CCC2 0.787
CS(=O)(=O)N1CCN(C(=O)Cc2ccccc2)CC1 -1.05
Cc1cccc(NC(=O)COc2ccc(Br)cc2C)n1 0.787
COc1ccccc1NC1=NC(c2ccc(Cl)cc2)N=C(N)N1 (stereo not drawn) -3.3
COC(=O)c1nc(NC(=O)c2ccc(Cl)cc2)n[nH]1 -0.0452
CC(C)(C)n1nnnc1C(c1ccc2ncccc2c1)N1CCSCC1 (stereo not drawn) -0.519
CCOC(=O)c1ccn(-c2nc(-c3ccco3)cc(C(F)(F)F)n2)n1 -0.161
O=C(Nc1nncs1)c1ccccc1NS(=O)(=O)c1cccs1 -0.0134
Cc1ccc(C2c3c(oc4ccc(C)cc4c3=O)C(=O)N2CCCN2CCOCC2)cc1 (stereo not drawn) 1.68
Cc1cc(N2CCN(Cc3ccc4c(c3)OCO4)CC2)n2ncnc2n1 0.443
Oc1c(C(c2cccs2)N2CCN(c3ccc(F)cc3)CC2)sc2ncnn12 (stereo not drawn) -1.14
COCCN(CC(=O)Nc1ccccc1C)S(=O)(=O)c1ccc(S(=O)(=O)N2CCCC2)cc1 0.0335
